Shiga toxin inh – inhibitors of Shiga toxin in Vero cells. Vero cells, Shiga toxin protein synthesis inhibition reporter. inhibition, % at 38.7 µM. hit rate 9.2% among 290,000. AID 2315; in the data active means inhibition mostly above about 28%, no sharp cut-off; inactive means mostly below about 43%; further: 0% is about no effect
HCMV inh – inhibitors of human cytomegalovirus; HFF cells, HCMV-luciferase reporter, 72 h; hits give low values; activity change, negative = inhibition, % at 57.5 µM; hit rate 4.5% among 410,000; in the data active means activity change below about -60%; inconclusive means no clear call, values can overlap the other calls; inactive means above about -39%; further: on the % scale 0 is the no-effect control and ±100 the full control effect
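After 16 h attachment at 37C, HFF cells received test compound and HCMV-luciferase (1 PFU/cell); reporter luminescence read 72 h later, data normalized against buffer-only and known inhibitor Salinomycin.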
CHX counter – counter-screen hit for Shiga toxin inhibitors, cycloheximide. hit rate 12% among 300,000. max response, %. cell reporter, cycloheximide protein synthesis inhibition counterscreen. AID 2314; in the data active means max response mostly above about 13%, no sharp cut-off; inactive means mostly below about 14%; further: read at 38.3 µM for the half of the compounds with a filed dose; 0% is about no effect
Pf growth 48h – inhibits P. falciparum growth in the first generation, 48 h. P. falciparum luciferase growth in erythrocytes, 48 h. Potency, µM (series often up to 28.7 µM), for the others: at the top dose activity change, negative = inhibition, actives largely listed as inhibitors. hit rate 5.9% among 310,000. AID 504832; further: potency means the concentration at half of the fitted maximal effect; on the % scale 0 is the no-effect control and ±100 the full control effect
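Luciferase-expressing P. falciparum in infected erythrocytes (2% hematocrit, 0.1% parasitemia final) in RPMI 1640/0.5% Albumax were exposed to compound for 48 hours at 37 C, 5% CO2; growth read as luminescence.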
Pf growth 96h – inhibits malaria parasite growth, 96 h; Potency, µM (doses to about 28.7 µM), without a hit: top-dose activity change, negative = inhibition, usual class: inhibitors; P. falciparum luciferase reporter growth, 96 h; hit rate 6.9% among 320,000; AID 504834; further: potency means the concentration at half of the fitted maximal effect; on the % scale 0 is the no-effect control and ±100 the full control effect
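Parasite growth measured via integrated firefly luciferase reporter in P. falciparum. Infected erythrocytes at 2% hematocrit, 0.05% parasitemia final were treated 96 hours at 37 C under 5% CO2, and luminescence was read.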
The depositor's hits bear a star; u = inconclusive; x = no result given; [ ] = another dose, or the depositor's remark. The list is not random: actives were taken first. Their share in the collection is about 20%. Unless noted, the call rests on the fitted dose curve; in most records, active means well fitted inhibition curve with a large enough effect; inconclusive means small, poorly fitted or top-dose-only effect, or another doubt; inactive means no such curve, though single readings can be large or run the other way.

SMILES | Shiga toxin inh | HCMV inh | CHX counter | Pf growth 48h | Pf growth 96h
Cc1cc(NC(=O)CSc2nc3ccccc3c(=O)n2-c2ccccc2)no1 | -17 | 18 | -4 | 29% | x
COc1ccc(OC)c(-n2nnnc2SCC(=O)N2CCN(C(=O)c3ccco3)CC2)c1 | 9 | -6 | 9 | -9% | u
COc1c(C)cc(C(=O)C2CCCN(Cc3c(C)n(C)n(-c4ccccc4)c3=O)C2)cc1C (configuration not stated) | 3 | -71* | -1 | -3% | u
C=CCSc1nc(=O)n2ccccc2n1 | 4 | -6 | 11 | 16% | 5%
COc1ccc(N2CCOCC2)c(NC(=O)c2cccnc2)c1 | -10 | -28 | 8 | u | -19%
CC(C)N1CC=C(c2c[nH]c3ccccc23)CC1 | 9 | -67* | 2 | 1µM* | u
CCN(CC)CCn1c2c(c(SCC(=O)Nc3ccc4c(c3)OCCO4)nc1=O)CCC2 | x | -36 | x | u | 2.1µM*
CC(=O)Nc1ccc(NC(=O)c2sc3nc4n(c(=O)c3c2C)CCCCC4)cc1 | 12 | -82* | -1 | -10% | u
O=C(CSc1nnc(NCc2ccccc2)s1)c1ccco1 | 78* | 1 | 16 | -16% | u
CCO[C@H]1OC(C(=O)NCc2nc3ccccc3[nH]2)=C[C@@H](C)[C@@H]1CCCO | -10 | -62* | -1 | 49% | 47%
O=C(Nc1ccc(Cl)cc1)Nc1ccc(N2CCOCC2)cc1 | 30* | 0 | 19* | 8% | 1%
CN(c1ccccc1C(=O)O)S(=O)(=O)c1ccc2[nH]c(=O)[nH]c2c1 | 20 | 9 | -4 | -1% | u
CC(C)c1ccc(NC2CCCN(C(=O)c3ccco3)C2)cc1 (configuration not stated) | 43 | u | 13* | -28% | -4%
N#Cc1cccc(S(=O)(=O)Nc2c(NC3CCCCC3)c3ccccc3oc2=O)c1 | -11 | x | -10 | 21% | u
COC(=O)Cc1ccc(NC(=O)c2ccccc2Cl)cc1 | 35 | -3 | 28* | 8% | u
COC(=O)c1ccc(CN(Cc2ccc(OC)c(OC)c2)S(=O)(=O)c2cc(C(=O)Nc3cccc(C)c3)ccc2F)cc1 | x | -29 | x | x | x
COc1ccc(OCc2nc(C#N)c(NCc3ccccc3Cl)o2)cc1 | x | -31 | x | x | x
O=C(NC(=S)Nc1ccccc1Cl)c1ccco1 | 90* | -4 | 44* | 2% | -6%
CCCCCCn1c(SCC(=O)Nc2cc(C)on2)nc2ccccc2c1=O | -11 | -63* | 2 | u | 6.6µM*
COc1ccc2cc(C(=O)N3CCN(c4ccc(F)cc4)CC3)[nH]c2c1 | 12 | -28 | 1 | -15% | -5%
CCC1CCCCN1C(=O)c1ccc(OC2CCN(Cc3ccccn3)CC2)cc1 (configuration not stated) | -31 | 14 | -2 | -24% | -13%
S=c1[nH]nc(-c2ccccc2)n1Cc1ccccc1 | -16 | 23 | -1 | 16% | 0.41µM*
N#Cc1cccc(NC(=O)Cn2nc(Cc3ccncc3)c3ccccc3c2=O)c1 | x | -14 | x | x | x
COC(=O)C1=C(c2ccc(-c3ccccc3)c(F)c2)C[C@@H]2CC[C@H]1N2C(=O)NCCOc1ccccc1Cl | x | 88 | x | 10µM* | u
COC(=O)C1=C(c2c(C)noc2C)C[C@@H]2CC[C@H]1N2C(=O)N1CCOCC1 | x | -2 | x | 75% | 6%
SMILES | Shiga toxin inh | HCMV inh | CHX counter | Pf growth 48h | Pf growth 96h
O=C(CSc1nc2ccccc2[nH]1)c1ccccc1F | 92* | 21 | 40* | -40% | -17%
Cc1cccc(Cn2cccc2CNS(=O)(=O)c2ccccc2F)c1 | x | 2 | x | x | x
COc1ccc(-c2cc(C(F)(F)F)n3ncc(C(=O)O)c3n2)cc1OC | -17 | 23 | 25* | -16% | -16%[5.75 µM]
CC(C)(C)OC(=O)N1CCC[C@H]1C(=O)N/N=C/c1ccc2ncccc2c1 | 22 | 34 | 9 | u | 12µM*
O=S(=O)(c1ccc(-c2csc(=Nc3ccc(F)cc3)n2CCCCCCO)cc1)N1CCCC1 | x | -101* | x | x | x
O=C1COCc2ccc(-c3ccc(Cl)cc3)cc2N1CCN1CCOCC1 | x | -9 | x | x | x
Cc1ccccc1CCNC(=O)C1CC(O)CN1C(=O)Nc1ccccc1 (configuration not stated) | -4 | 8 | -3 | 0% | 102%
COc1ccc(NS(=O)(=O)c2cc(NC(=O)c3cc(=O)c4ccccc4o3)ccc2OC)cc1 | 20 | -5 | 10 | 8.3µM* | u
CC(=O)Nc1nc2ccccc2n1CCN(C)C | 3 | 110 | -2 | 199% | 1%
COC(=O)c1ccc(C(=O)OC)c(NC(=O)CSc2cccc[n+]2[O-])c1 | 5 | u | 6 | u | 1.2µM*
O=C(c1ccc(Cl)cc1)c1oc2ccccc2c1CS(=O)(=O)c1ccccc1 | 10 | -37 | 13 | -3% | 10µM*
Cc1ccc(-n2cccc2/C=C2\C(=N)N3N=C(c4ccco4)SC3=NC2=O)cc1 | -4 | -21 | -1 | u | u
O=C(CSc1nnc(-c2ccc(Br)cc2)o1)N1CCN(C(=O)c2ccco2)CC1 | 14 | -25 | -2 | u | u
Cc1ccc(NC(=O)/C=C/C(=O)O)c([N+](=O)[O-])c1 | 12 | -5 | -2 | 13% | u
CCCC(=O)N(Cc1cc(=O)[nH]c2ccccc12)c1cccc(C)c1 | -2 | -6 | -1 | 12µM* | 8.3µM*
CCOc1ccccc1CNC(=O)C1CCCN(c2nn3c(=O)cc(C)nc3s2)C1 (configuration not stated) | -7 | -6 | -7 | u | 15µM*
Cc1ccccc1C(=O)Nc1ccc(Br)c(C)n1 | 81* | 6 | 49* | 88% | u
CC(=O)[C@@H]1[C@@H]2C(=O)N(C3CCCCC3)C(=O)[C@@H]2C2c3ccccc3C=CN21 (some centres not stated) | 19 | x | 9 | u | u
CCOC(=O)c1cc(CC)sc1/N=C/c1c(O)ccc2ccccc12 | 11 | -70* | 8 | 39% | 39%
C=CCn1c(C)cc(C(=O)COC(=O)C2CC(=O)N(Cc3ccccc3)C2)c1C (configuration not stated) | 36 | 6 | 12* | 10% | 15%
COC(=O)c1ccc(N2CCN(C(=O)C3CC3)CC2)c([N+](=O)[O-])c1 | -2 | -32 | 1 | 6% | u
COc1ccc(-c2csc(Nc3cc(C)ccn3)n2)cc1C | 120* | u | 62* | u | -18%
COc1ccc(CN2CCNC(=O)C2CC(=O)N2CCCO2)c(OC)c1 (configuration not stated) | -19 | 53 | 7 | 16% | u
Cc1nc(C)c(-c2csc(Nc3ccc(Cl)cn3)n2)s1 | x | -26 | x | x | x
COc1ccc(-c2sc3cc4c(cc3c2C#CC2(O)CCCCC2)OCO4)cc1 | x | 4 | x | u | u
COc1ccc(-c2csc(NC(=O)c3c(C)noc3C)n2)cc1F | x | -37 | x | 35% | u
COC(=O)C1=C(C)N(Cc2ccccc2)C(=S)N[C@H]1c1cccc(C(F)(F)F)c1 | 28* | 16 | 19* | u | 43%

Assay outcomes: PubChem, National Center for Advancing Translational Sciences (NCATS)
